According to the supplement of paper PMC3334620:
Whole data set: some 33,000 sequences, median “E-score (-0.5 to 0.5)” near -0.012, cut for the highest 2% near 0.29. This is one part of a sample in which the highest values are shown more often than they occur.

molecular target: T1, Ybr033w (UniProt P38073); assay: PBM E-score (8-mer binding enrichment) (E-score (-0.5 to 0.5)); higher = stronger / more preferred TF binding; conditions: protein concentration: 200 nM; construct: GST-full length
T1 sequence: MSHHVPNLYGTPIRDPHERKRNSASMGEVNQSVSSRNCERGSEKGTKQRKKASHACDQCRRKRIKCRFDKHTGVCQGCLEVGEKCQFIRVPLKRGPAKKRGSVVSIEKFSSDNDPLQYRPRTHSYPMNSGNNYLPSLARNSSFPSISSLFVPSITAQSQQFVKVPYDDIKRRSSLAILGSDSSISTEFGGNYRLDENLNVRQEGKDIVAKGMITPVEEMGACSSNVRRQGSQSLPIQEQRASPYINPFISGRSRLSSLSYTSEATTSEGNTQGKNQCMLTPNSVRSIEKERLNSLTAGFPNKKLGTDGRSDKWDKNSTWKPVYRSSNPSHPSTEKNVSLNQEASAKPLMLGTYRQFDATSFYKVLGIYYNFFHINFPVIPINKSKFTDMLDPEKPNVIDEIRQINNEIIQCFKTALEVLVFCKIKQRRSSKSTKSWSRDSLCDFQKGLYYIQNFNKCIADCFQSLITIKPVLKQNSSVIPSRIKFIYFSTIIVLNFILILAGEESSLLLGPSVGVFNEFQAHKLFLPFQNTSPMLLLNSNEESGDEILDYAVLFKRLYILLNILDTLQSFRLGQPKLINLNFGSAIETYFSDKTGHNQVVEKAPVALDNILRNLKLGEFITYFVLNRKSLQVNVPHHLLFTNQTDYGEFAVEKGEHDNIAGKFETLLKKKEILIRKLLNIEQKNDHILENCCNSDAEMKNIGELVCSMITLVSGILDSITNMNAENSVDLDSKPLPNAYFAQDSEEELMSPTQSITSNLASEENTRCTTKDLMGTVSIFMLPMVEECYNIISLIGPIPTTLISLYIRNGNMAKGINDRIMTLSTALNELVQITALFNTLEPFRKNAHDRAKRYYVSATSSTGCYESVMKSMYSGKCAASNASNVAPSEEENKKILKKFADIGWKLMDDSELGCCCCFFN
Experimental: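 Universal 'all 10-mer' protein binding microarrays (Agilent AMADID 015681) probed with GST-tagged S. cerevisiae TFs (full-length or DBD) made by in vitro transcription/translation (PURExpress), about 100-200 nM. Bound TF was detected with fluorescent anti-GST. Each ungapped 8-mer (which stands for itself and its reverse complement) is scored by the PBM enrichment score (E-score), a modified Wilcoxon-Mann-Whitney statistic from -0.5 to +0.5, computed with the Universal PBM Analysis Suite. Scale: above 0.35 generally sequence-specific binding.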

| Sequence | PBM E-score |
| --- | --- |
| CGGAATTA | 0.407 |
| CTGATTAA | 0.22 |
| AAAAATTA | 0.302 |
| CAATTTCC | 0.195 |
| AAGCTAAA | 0.107 |
| CCTCCAAG | -0.176 |
| CTTCCGGA | 0.274 |
| CAACCTTA | 0.14 |
| AGGAACAG | -0.0964 |
| AATCTTCT | 0.132 |
| ATTATCCA | 0.341 |
| GATTAAGC | 0.104 |
| CACATCAA | 0.127 |
| GGGGAATA | -0.0146 |
| ATCAATTA | 0.365 |
| CTGACTCA | -0.0835 |
| TATCACAA | 0.18 |
| AAAGTCGG | -0.122 |
| GATGCATC | 0.0586 |
| TCCAACGA | -0.0709 |
| GGGGCCAA | -0.123 |
| AGAGCGTC | -0.081 |

| Sequence | PBM E-score |
| --- | --- |
| CAAGTGGC | 0.0512 |
| GGAGAACA | 0.026 |
| TCACACGA | -0.00326 |
| TAGGAGGA | 0.0316 |
| ACAATTCG | 0.0965 |
| AAAATCCA | 0.339 |
| CTCCACGA | -0.0474 |
| AGTAACTG | 0.0214 |
| ATCCGGAC | -0.0654 |
| TAGCGTGA | 0.00864 |
| TCGGGAAA | 0.253 |
| AGGGAAAT | 0.00233 |
| AGATTAAA | 0.295 |
| CCTGCTCA | -0.156 |
| AAGAAAAA | 0.258 |
| CACAGCCA | -0.174 |
| GAAACTTC | 0.112 |
| AACAATTG | 0.115 |
| CGTAATTA | 0.29 |
| AAATAAAG | 0.281 |
| ATTAGATC | 0.0257 |
| ATCTTCTC | 0.0573 |

| Sequence | PBM E-score |
| --- | --- |
| ACAATATG | 0.199 |
| AAGTCCAC | -0.0692 |
| CAGGAGGC | -0.202 |
| ATATTCCA | 0.395 |
| CGTATAGC | -0.0573 |
| ATCTACTC | 0.127 |
| CTAAACAA | 0.112 |
| ACAATTAA | 0.302 |
| AATTAATC | 0.341 |
| GAATATAC | 0.141 |
| AGAGACTA | -0.0151 |
| GGCCTTGA | -0.0647 |
| AATTGACC | 0.0241 |
| ATAGCTAT | 0.13 |
| AAGTATAG | 0.12 |
| GGTATACA | 0.00479 |
| ATCTACCC | 0.0482 |
| CACATATA | 0.0859 |
| ATACAAAC | 0.306 |
| GAAGATAA | 0.319 |
| TATATACA | 0.24 |
| AAGGGAGA | -0.166 |

| Sequence | PBM E-score |
| --- | --- |
| AATTTAAT | 0.319 |
| GAATTTCC | 0.343 |
| ATTCTAGC | 0.0909 |
| GAGCCCTA | -0.201 |
| CAGCTACA | 0.0259 |
| CCACTTGC | -0.0925 |
| ATGTATTA | 0.293 |
| ACAAGTAT | 0.249 |
| ATTAATTA | 0.387 |
| AAATTGTT | 0.317 |
| ATTAACGG | 0.159 |
| AAATCTCT | 0.152 |
| ATAGATAA | 0.28 |
| CTATCTGC | -0.0829 |
| TAGGAACA | 0.316 |
| ACTAATAG | 0.2 |
| GATATGGC | -0.161 |
| GGTAATTA | 0.175 |
| CCGAAATC | 0.0136 |
| CAAATTAA | 0.212 |
| GATTAAAC | 0.17 |
| AGAGTAAT | 0.313 |
